The source made the active and inactive calls. Rule for the calls: active = hit-call score of the fitted dose curve at least 0.9, where 1 is the maximum; inactive = score below 0.9.

What all share (conditions): mRNA level, 48 h; actives raise or lower the signal
Read-out in experiment [1]: Bcl-2 (BID) gene, BID (gene 637)
Briefly: LTEA_HepaRG_BID: Life Technologies and Expression Analysis (LTEA) Assay for Bcl-2 (BID) gene using HepaRG (AID 2283476). Summed up: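 Gene expression by qRT-PCR in HepaRG cells after 48 h exposure, duplicate wells, eight half-log concentrations topping at 100 uM in 0.5% DMSO. Normalized to ACTB, GAPDH, POLR2A; bidirectional fitting relative to DMSO.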

Read-out in a further experiment: Caspase-3 (Homo sapiens) (UniProt P42574)
Briefly: LTEA_HepaRG_CASP3: Life Technologies and Expression Analysis (LTEA) Assay for cysteine-aspartic acid protease (CASP3) using HepaRG (AID 2283477). Summed up: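 In HepaRG liver cells dosed for 48 h at up to 100 uM (eight-point, duplicate), CASP3 expression changes are scored by qRT-PCR. Activity is fitted in both directions with 0.5% DMSO as baseline.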

Read-out in experiment [2]: Cytochrome P450 (CYP24A1), CYP24A1 (gene 1591)
Briefly: LTEA_HepaRG_CYP24A1: Life Technologies and Expression Analysis (LTEA) Assay for Cytochrome P450 (CYP24A1) using HepaRG (AID 2283478). The essentials:
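Human liver HepaRG cultures receive each chemical for 48 h across an eight-point half-log series topping at 100 uM in 0.5% DMSO. Induction or suppression of CYP24A1 mRNA is scored relative to vehicle after housekeeping-gene normalization.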

Read-out in experiment [3]: Cytochrome P450 (CYP1A2), CYP1A2 (gene 1544)
Briefly: LTEA_HepaRG_CYP1A2: Life Technologies and Expression Analysis (LTEA) Assay for Cytochrome P450 (CYP1A2) using HepaRG (AID 2283479). Summed up:
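Assesses CYP1A2 mRNA in human HepaRG liver cells after 48 h chemical exposure at up to 100 uM. Values come from qRT-PCR with bidirectional curve fitting relative to DMSO.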

Read-out in experiment [4]: cysteine-aspartic acid protease (CASP8), CASP8 (gene 841)
Description: LTEA_HepaRG_CASP8: Life Technologies and Expression Analysis (LTEA) Assay for cysteine-aspartic acid protease (CASP8) using HepaRG (AID 2283480). Summed up:
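Differentiated HepaRG cells in serum-free induction medium, 48 h exposure, eight-point half-log series from 100 uM in 0.5% DMSO, duplicates. CASP8 mRNA by qRT-PCR, normalized to ACTB, GAPDH, POLR2A; bidirectional fit versus DMSO.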

Read-out in experiment [5]: Cytochrome P450 (CYP2B6), CYP2B6 (gene 1555)
Description: LTEA_HepaRG_CYP2B6: Life Technologies and Expression Analysis (LTEA) Assay for Cytochrome P450 (CYP2B6) using HepaRG (AID 2283481). Summed up: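 Using 48 h treatment of HepaRG cells in serum-free induction medium, concentrations spanned half-log steps from 100 uM in 0.5% DMSO vehicle. CYP2B6 mRNA induction or loss is scored by qRT-PCR against DMSO.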

Read-out in experiment [6]: Cytochrome P450 2C19 (Homo sapiens) (UniProt P33261)
Description: LTEA_HepaRG_CYP2C19: Life Technologies and Expression Analysis (LTEA) Assay for CYP2C19 using HepaRG (AID 2283482). The essentials:
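Human HepaRG liver cells received test chemicals for 48 h (highest 100 uM, half-log dilutions in 0.5% DMSO). CYP2C19 mRNA induction or loss is read by multiplexed qRT-PCR and fitted in both directions versus vehicle.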

Read-out in another experiment: CYP2C8 (gene 1558)
Description: LTEA_HepaRG_CYP2C8: Life Technologies and Expression Analysis (LTEA) Assay for CYP2C8 using HepaRG (AID 2283483). Summed up: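 Differentiated HepaRG cells in serum-free induction medium exposed 48 h in duplicate to 8 half-log concentrations from 100 uM in 0.5% DMSO. CYP2C8 mRNA by qRT-PCR normalized to ACTB, GAPDH, POLR2A; bidirectional fit versus DMSO.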

Read-out in a further experiment: CYP2C9 (gene 1559)
Briefly: LTEA_HepaRG_CYP2C9: Life Technologies and Expression Analysis (LTEA) Assay for CYP2C9 using HepaRG (AID 2283484). Summed up:
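Differentiated human HepaRG cells in serum-free induction medium were exposed 48 h to chemicals in 8-point half-log series from 100 uM (0.5% DMSO), in duplicate. CYP2C9 mRNA was measured by qRT-PCR, normalized to ACTB/GAPDH/POLR2A, with bidirectional fitting versus DMSO.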

Read-out in a further experiment: CYP2E1 (gene 1571)
Description: LTEA_HepaRG_CYP2E1: Life Technologies and Expression Analysis (LTEA) Assay for CYP2E1 using HepaRG (AID 2283485). The essentials: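 HepaRG cells, plated 48 h, then exposed 48 h in serum-free induction medium to eight half-log concentrations from 100 uM in 0.5% DMSO, duplicate. CYP2E1 mRNA by qRT-PCR, normalized to ACTB/GAPDH/POLR2A; bidirectional fit versus DMSO.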

Read-out in another experiment: CYP4A11 (gene 1579)
Description: LTEA_HepaRG_CYP4A11: Life Technologies and Expression Analysis (LTEA) Assay for CYP4A11 using HepaRG (AID 2283486). Summed up: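 Readout is CYP4A11 mRNA induction or suppression (qRT-PCR, ACTB/GAPDH/POLR2A normalization) in human HepaRG cells after 48 h chemical treatment, concentrations to 100 uM in 0.5% DMSO, fitted bidirectionally against vehicle.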

Read-out in experiment [7]: Cytochrome P450 3A4 (Homo sapiens) (UniProt P08684)
Description: LTEA_HepaRG_CYP3A4: Life Technologies and Expression Analysis (LTEA) Assay for CYP3A4 using HepaRG (AID 2283487). Summed up: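 In a human hepatic line (HepaRG), duplicate wells were treated 48 h with up to 100 uM chemical in half-log dilutions. Endpoint: CYP3A4 mRNA induction or loss relative to 0.5% DMSO vehicle, by qRT-PCR.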

Read-out in experiment [8]: Pro-epidermal growth factor (Homo sapiens) (UniProt P01133)
Briefly: LTEA_HepaRG_EGF: Life Technologies and Expression Analysis (LTEA) Assay for Epidermal growth factor (EGF) using HepaRG (AID 2283489). The essentials: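 EGF expression changes in human HepaRG cells are scored by bidirectional fitting relative to 0.5% DMSO controls. Chemicals are tested at eight half-log concentrations up to 100 uM for 48 h in serum-free induction medium.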

Read-out in experiment [9]: Ezrin (EZR), EZR (gene 7430)
Briefly: LTEA_HepaRG_EZR: Life Technologies and Expression Analysis (LTEA) Assay for Ezrin (EZR) using HepaRG (AID 2283491). The essentials: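 Gain or loss of EZR mRNA is scored relative to 0.5% DMSO in human HepaRG cultures treated 48 h with test chemicals in duplicate, eight half-log concentrations from 100 uM.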

Read-out in another experiment: CYP3A5 (gene 1577)
Briefly: LTEA_HepaRG_CYP3A5: Life Technologies and Expression Analysis (LTEA) Assay for CYP3A5 using HepaRG (AID 2283493). Summed up:
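HepaRG cells, plated 48 h then in serum-free induction medium, dosed in duplicate for 48 h with eight half-log concentrations up to 100 uM in 0.5% DMSO. Gene mRNA by Fluidigm TaqMan qRT-PCR, normalized to ACTB, GAPDH, POLR2A.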

Read-out in experiment [10]: Fatty Acid-Binding Protein 1 (FABP1), FABP1 (gene 2168)
Description: LTEA_HepaRG_FABP1: Life Technologies and Expression Analysis (LTEA) Assay for Fatty Acid-Binding Protein 1 (FABP1) using HepaRG (AID 2283494). The essentials: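 Differentiated human HepaRG cells exposed 48 h in serum-free induction medium to eight half-log concentrations up to 100 uM (0.5% DMSO), duplicate. FABP1 mRNA by qRT-PCR, normalised to ACTB, GAPDH, POLR2A; bidirectional fitting against DMSO.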

Read-out in experiment [11]: Cytochrome P450 4A22 (Homo sapiens) (UniProt Q5TCH4)
Description: LTEA_HepaRG_CYP4A22: Life Technologies and Expression Analysis (LTEA) Assay for Cytochrome P450 4A22 (CYP4A22) using HepaRG (AID 2283495). The essentials: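 Cryopreserved HepaRG cells, plated and cultured 48 h, then switched to serum-free induction medium and treated 48 h (duplicates, up to 100 uM, half-log steps, 0.5% DMSO). Expression change of CYP4A22 was fitted bidirectionally against vehicle.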

Read-out in experiment [12]: Cytochrome P450 3A7 (Homo sapiens) (UniProt P24462)
Description: LTEA_HepaRG_CYP3A7: Life Technologies and Expression Analysis (LTEA) Assay for CYP3A7 using HepaRG (AID 2283492). The essentials: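 Cells were thawed, plated, cultured 48 h, then treated for a further 48 h with chemicals (eight-point half-log series from 100 uM, 0.5% DMSO). RNA was isolated and CYP3A7 expression quantified by qRT-PCR normalised to ACTB, GAPDH and POLR2A.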

Read-out in experiment [13]: Early growth response protein 1 (EGR1) transcription factor, EGR1 (gene 1958)
Description: LTEA_HepaRG_EGR1: Life Technologies and Expression Analysis (LTEA) Assay for Early growth response protein 1 (EGR1) transcription factor using HepaRG (AID 2283490). The essentials:
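Differentiated HepaRG cells in serum-free induction medium exposed 48 hours, duplicate, to 8 half-log concentrations up to 100 uM in 0.5% DMSO. EGR1 mRNA measured by TaqMan qRT-PCR, normalized to ACTB, GAPDH, POLR2A; bidirectional fit versus DMSO.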

Sequence of Cytochrome P450 2C19 (Homo sapiens) (P33261 whole entry, looked up): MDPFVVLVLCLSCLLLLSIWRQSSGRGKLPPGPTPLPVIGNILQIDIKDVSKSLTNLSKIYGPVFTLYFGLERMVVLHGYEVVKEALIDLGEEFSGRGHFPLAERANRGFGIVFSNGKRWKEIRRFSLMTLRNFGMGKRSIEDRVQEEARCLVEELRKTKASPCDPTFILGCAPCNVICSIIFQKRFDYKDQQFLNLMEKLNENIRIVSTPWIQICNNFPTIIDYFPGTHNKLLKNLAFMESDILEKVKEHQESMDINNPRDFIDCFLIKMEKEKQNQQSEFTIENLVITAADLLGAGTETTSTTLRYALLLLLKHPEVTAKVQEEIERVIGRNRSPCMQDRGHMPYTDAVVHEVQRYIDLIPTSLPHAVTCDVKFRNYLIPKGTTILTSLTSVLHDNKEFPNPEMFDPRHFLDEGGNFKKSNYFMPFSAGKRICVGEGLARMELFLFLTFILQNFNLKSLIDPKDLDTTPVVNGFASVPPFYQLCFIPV
Sequence of Cytochrome P450 3A4 (Homo sapiens) (P08684 whole entry, looked up): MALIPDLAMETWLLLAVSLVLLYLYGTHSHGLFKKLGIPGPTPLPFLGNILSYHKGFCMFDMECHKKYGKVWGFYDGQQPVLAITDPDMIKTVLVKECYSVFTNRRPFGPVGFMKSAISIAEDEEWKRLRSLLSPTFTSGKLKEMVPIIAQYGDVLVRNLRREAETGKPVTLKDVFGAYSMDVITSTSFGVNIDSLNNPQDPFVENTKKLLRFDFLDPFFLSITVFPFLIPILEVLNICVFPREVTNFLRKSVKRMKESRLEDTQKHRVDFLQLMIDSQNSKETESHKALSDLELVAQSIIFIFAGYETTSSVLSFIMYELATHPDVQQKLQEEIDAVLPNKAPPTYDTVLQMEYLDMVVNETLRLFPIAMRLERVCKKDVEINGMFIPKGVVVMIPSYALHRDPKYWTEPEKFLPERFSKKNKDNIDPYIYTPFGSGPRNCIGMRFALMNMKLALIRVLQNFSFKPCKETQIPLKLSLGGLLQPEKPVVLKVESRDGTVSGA
Sequence of Caspase-3 (Homo sapiens) (P42574 whole entry, looked up): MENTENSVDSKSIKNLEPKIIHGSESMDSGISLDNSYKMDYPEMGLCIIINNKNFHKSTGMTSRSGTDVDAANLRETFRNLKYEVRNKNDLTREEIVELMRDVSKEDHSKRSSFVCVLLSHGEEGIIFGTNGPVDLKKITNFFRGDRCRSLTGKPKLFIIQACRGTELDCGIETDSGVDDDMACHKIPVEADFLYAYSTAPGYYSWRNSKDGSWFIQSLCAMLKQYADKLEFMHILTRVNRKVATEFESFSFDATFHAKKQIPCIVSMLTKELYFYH
Sequence of Cytochrome P450 3A7 (Homo sapiens) (P24462 whole entry, looked up): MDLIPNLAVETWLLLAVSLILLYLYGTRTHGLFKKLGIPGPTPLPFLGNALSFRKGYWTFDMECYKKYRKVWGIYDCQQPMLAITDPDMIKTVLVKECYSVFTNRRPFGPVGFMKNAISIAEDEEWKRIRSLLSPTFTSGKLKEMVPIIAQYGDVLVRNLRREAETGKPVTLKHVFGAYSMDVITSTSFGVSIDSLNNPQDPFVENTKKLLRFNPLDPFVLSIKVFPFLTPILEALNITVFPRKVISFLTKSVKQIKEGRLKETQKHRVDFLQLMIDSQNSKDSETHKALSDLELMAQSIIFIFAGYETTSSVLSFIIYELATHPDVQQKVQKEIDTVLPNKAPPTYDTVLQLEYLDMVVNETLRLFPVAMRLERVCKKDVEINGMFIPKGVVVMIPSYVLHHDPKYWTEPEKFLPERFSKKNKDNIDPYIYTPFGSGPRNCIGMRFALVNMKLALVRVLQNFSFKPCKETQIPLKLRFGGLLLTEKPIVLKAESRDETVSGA

For `Clc1nc(Cl)nc(Nc2ccccc2Cl)n1`, the call (in experiment [1]; in the experiment with Caspase-3 (Homo sapiens); in experiment [2]; in experiment [4]; with CYP2C8 (gene 1558); in the experiment with CYP2C9 (gene 1559)) was inactive. The result (with CYP4A11 (gene 1579); in experiment [8]; in [9]; with CYP3A5 (gene 1577); in [10]; in [11]) was inactive. Besides, the AC50 in experiment [3] is 20.1 µM (active); in experiment [5], 34.8 µM (active); in experiment [6], 10.3 µM (active); in the experiment with CYP2E1 (gene 1571), 16.7 µM (active); in experiment [7], 18.5 µM (active).

Turning to `CCOP(=O)(OCC)Oc1nc(Cl)c(Cl)cc1Cl`, the outcome (in experiment [1]; with Caspase-3 (Homo sapiens); in experiment [2]; in experiment [3]; in [4]; in experiment [8]) was inactive. Besides, the compound was classed as inactive (in experiment [9]; with CYP3A5 (gene 1577)). Besides, the AC50 in experiment [5] is 83.6 µM (active); in [6] it was 80.7 µM (active); in the experiment with CYP2C8 (gene 1558), 84.5 µM (active); with CYP2C9 (gene 1559) it was 93 µM (active); with CYP2E1 (gene 1571), 76 µM (active); with CYP4A11 (gene 1579) it was 77.4 µM (active). Also, the AC50 in [7] was 49.8 µM (active); in experiment [12] it was 92.1 µM (active); in experiment [10], 82.6 µM (active); in [11] it was 90.1 µM (active).

In the case of `CC1(C)C(C=C(Cl)Cl)C1C(=O)OC(C#N)c1cccc(Oc2ccccc2)c1` (stereo not drawn), the compound was classed as inactive (in experiment [1]; with Caspase-3 (Homo sapiens); in [2]; in [4]; with CYP2C8 (gene 1558); with CYP2C9 (gene 1559)). In addition, the result (with CYP4A11 (gene 1579); in experiment [8]; in [13]; in [9]; in the experiment with CYP3A5 (gene 1577); in [10]) was inactive. Further, the call in experiment [11] was inactive. The AC50 is 21.9 µM (active) in experiment [3], 9.35 µM (active) in [5], 23.7 µM (active) in experiment [6] and 50.2 µM (active) with CYP2E1 (gene 1571).

Turning to `Cc1c(COC(=O)[C@@H]2[C@H](/C=C(\Cl)C(F)(F)F)C2(C)C)cccc1-c1ccccc1`, the outcome (in experiment [1]; with Caspase-3 (Homo sapiens); in experiment [2]; in experiment [4]; in the experiment with CYP2C8 (gene 1558); with CYP2C9 (gene 1559)) was inactive. The compound was called inactive (with CYP4A11 (gene 1579); in [8]; in experiment [9]; in the experiment with CYP3A5 (gene 1577); in experiment [11]). In addition, the AC50 in [3] is 76.3 µM (active); in [6], 17.9 µM (active); with CYP2E1 (gene 1571), 48.2 µM (active); in experiment [7] it was 11.3 µM (active); in [10] it was 35 µM (active).

One may read the AC50 as the concentration at which the activity in the assay is half-maximal.

The values above are taken from PubChem BioAssay (EPA / NIEHS).
